Data published in PMC11006913.

What was measured:
NKX3-2 [1] = biological target: NKX3-2 (Homo sapiens, UniProt P78367 192-278, P234S); assay: PBM; 200 nM protein, PBS; settings: dsDNA, one strand shown
NKX3-2 [2] = biological target: NKX3-2 (Homo sapiens, UniProt P78367 192-278); assay: PBM; 200 nM protein, PBS; settings: dsDNA, one strand shown
Chain of NKX3-2 (Homo sapiens, UniProt P78367 192-278) (P78367 192-278): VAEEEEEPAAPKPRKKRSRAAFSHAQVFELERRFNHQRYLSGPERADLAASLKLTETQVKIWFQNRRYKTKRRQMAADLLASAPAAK

Chain of NKX3-2 (Homo sapiens, UniProt P78367 192-278, P234S) (P78367 192-278 P234S): as the sequence (P78367 192-278) above, with P43S counted along it

Row | Sequence | binding signal (NKX3-2 [1]) | binding signal (NKX3-2 [2])
1 | CAAACCAG | 10.6 upbm affinity estimate (log intensity, higher = more binding, comparable within an allelic series) | 10.7 upbm affinity estimate (log intensity, higher = more binding, comparable within an allelic series)
2 | CATCACTA | 11.5 upbm affinity estimate (log intensity, higher = more binding, comparable within an allelic series) | 11.5 upbm affinity estimate (log intensity, higher = more binding, comparable within an allelic series)
3 | CCCGAATC | 10.4 upbm affinity estimate (log intensity, higher = more binding, comparable within an allelic series) | 10.4 upbm affinity estimate (log intensity, higher = more binding, comparable within an allelic series)
4 | CACTTACG | 12.7 upbm affinity estimate (log intensity, higher = more binding, comparable within an allelic series) | 12.8 upbm affinity estimate (log intensity, higher = more binding, comparable within an allelic series)
5 | GGGCGGAA | 10.7 upbm affinity estimate (log intensity, higher = more binding, comparable within an allelic series) | 10.7 upbm affinity estimate (log intensity, higher = more binding, comparable within an allelic series)
6 | GGTGGTAC | 10.5 upbm affinity estimate (log intensity, higher = more binding, comparable within an allelic series) | 10.6 upbm affinity estimate (log intensity, higher = more binding, comparable within an allelic series)
7 | CGCTGCGA | 10.5 upbm affinity estimate (log intensity, higher = more binding, comparable within an allelic series) | 10.5 upbm affinity estimate (log intensity, higher = more binding, comparable within an allelic series)
8 | CAAGTGCG | 12.2 upbm affinity estimate (log intensity, higher = more binding, comparable within an allelic series) | 12.3 upbm affinity estimate (log intensity, higher = more binding, comparable within an allelic series)
9 | CCGCTCAG | 10.6 upbm affinity estimate (log intensity, higher = more binding, comparable within an allelic series) | 10.6 upbm affinity estimate (log intensity, higher = more binding, comparable within an allelic series)
10 | CCGCCGAA | 10.4 upbm affinity estimate (log intensity, higher = more binding, comparable within an allelic series) | 10.4 upbm affinity estimate (log intensity, higher = more binding, comparable within an allelic series)
11 | GCCTGACC | 10.6 upbm affinity estimate (log intensity, higher = more binding, comparable within an allelic series) | 10.6 upbm affinity estimate (log intensity, higher = more binding, comparable within an allelic series)
12 | CTAAAGGC | 10.5 upbm affinity estimate (log intensity, higher = more binding, comparable within an allelic series) | 10.6 upbm affinity estimate (log intensity, higher = more binding, comparable within an allelic series)
13 | ACCGAACC | 10.6 upbm affinity estimate (log intensity, higher = more binding, comparable within an allelic series) | 10.7 upbm affinity estimate (log intensity, higher = more binding, comparable within an allelic series)
14 | CGCGGCCG | 10.2 upbm affinity estimate (log intensity, higher = more binding, comparable within an allelic series) | 10.2 upbm affinity estimate (log intensity, higher = more binding, comparable within an allelic series)
15 | AAAAGGGT | 11.5 upbm affinity estimate (log intensity, higher = more binding, comparable within an allelic series) | 11.6 upbm affinity estimate (log intensity, higher = more binding, comparable within an allelic series)
16 | CCACTCAG | 12.6 upbm affinity estimate (log intensity, higher = more binding, comparable within an allelic series) | 12.7 upbm affinity estimate (log intensity, higher = more binding, comparable within an allelic series)
17 | GAAGTGGC | 12.7 upbm affinity estimate (log intensity, higher = more binding, comparable within an allelic series) | 12.8 upbm affinity estimate (log intensity, higher = more binding, comparable within an allelic series)
18 | AAGTATAC | 11.6 upbm affinity estimate (log intensity, higher = more binding, comparable within an allelic series) | 11.7 upbm affinity estimate (log intensity, higher = more binding, comparable within an allelic series)
19 | ACCTCTTG | 11.6 upbm affinity estimate (log intensity, higher = more binding, comparable within an allelic series) | 11.7 upbm affinity estimate (log intensity, higher = more binding, comparable within an allelic series)
20 | CTGCATCC | 10.6 upbm affinity estimate (log intensity, higher = more binding, comparable within an allelic series) | 10.7 upbm affinity estimate (log intensity, higher = more binding, comparable within an allelic series)
21 | GCCACTCA | 12.6 upbm affinity estimate (log intensity, higher = more binding, comparable within an allelic series) | 12.7 upbm affinity estimate (log intensity, higher = more binding, comparable within an allelic series)
22 | AGGCATGG | 10.6 upbm affinity estimate (log intensity, higher = more binding, comparable within an allelic series) | 10.5 upbm affinity estimate (log intensity, higher = more binding, comparable within an allelic series)
23 | AGAGAGGA | 11.5 upbm affinity estimate (log intensity, higher = more binding, comparable within an allelic series) | 11.6 upbm affinity estimate (log intensity, higher = more binding, comparable within an allelic series)
24 | GAGACCGC | 10.7 upbm affinity estimate (log intensity, higher = more binding, comparable within an allelic series) | 10.7 upbm affinity estimate (log intensity, higher = more binding, comparable within an allelic series)
25 | CTCTAGAG | 10.9 upbm affinity estimate (log intensity, higher = more binding, comparable within an allelic series) | 10.9 upbm affinity estimate (log intensity, higher = more binding, comparable within an allelic series)
26 | CCCCCAAA | 10.7 upbm affinity estimate (log intensity, higher = more binding, comparable within an allelic series) | 10.7 upbm affinity estimate (log intensity, higher = more binding, comparable within an allelic series)
27 | AAGTGACG | 11.7 upbm affinity estimate (log intensity, higher = more binding, comparable within an allelic series) | 11.9 upbm affinity estimate (log intensity, higher = more binding, comparable within an allelic series)
28 | GCCGAGCC | 10.8 upbm affinity estimate (log intensity, higher = more binding, comparable within an allelic series) | 10.7 upbm affinity estimate (log intensity, higher = more binding, comparable within an allelic series)
29 | CCACTTCG | 12.8 upbm affinity estimate (log intensity, higher = more binding, comparable within an allelic series) | 12.9 upbm affinity estimate (log intensity, higher = more binding, comparable within an allelic series)
